The full data set covers some 8,800 targets. This sample favours those with a hit. About 0.5% of all pairs of compound and target were hits. Values without a mark were called inactive.
How the values were obtained:
Assay in all cases: log2 fold change, soluble protein after heating vs DMSO (PISA); higher = thermal stabilisation; K562 lysate, 10 uM; active = over 0.2 and 3.5 SD of the protein, either way, in both replicates (recomputed)
erlotinib = compound: C#Cc1cccc(Nc2ncnc3cc(OCCOC)c(OCCOC)cc23)c1 [erlotinib]
Summary of the method: (§1)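 A 30 min treatment with 10 μM compound was applied to crude K562 extract at 1 mg/mL protein in PBS pH 7.4 with 1 mM MgCl2. Heating for 3 min spanned 48°C-58°C, after which aliquots were pooled, adjusted to 0.5% NP-40 at 4°C and spun at 21,000xg for 90 min. TMTpro 16plex LC-MS/MS of the supernatant, with channel sums equalised, gave values recorded as log-two fold change in thermal stability against solvent controls, from duplicates.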

[1] = compound: C/C(=N\NC(=O)C1=CC(=CC=C1)S(=O)(=O)N2CCOCC2)/C3=C(C=CC(=C3)Cl)O
Summary of the method: as §1

[2] = compound: C1=CC(=CC=C1C2=NC3=C(N2)C=C(C=C3)C(=O)N)OC4=CC=C(C=C4)Cl
Summary of the method: as §1

[3] = compound: C1=CC2=C(C=CC(=C2)/C=C\3/C(=O)NC(=NCC4=CC=CS4)S3)N=C1
Summary of the method: as §1

[4] = compound: C1=CC2=NC=CN=C2C=C1/C=C/3\C(=O)NC(=O)S3
Summary of the method: as §1

[5] = compound: C1=CC=C(C=C1)C2=NC(=C(N2)C3=CC=NC=C3)C4=CC(=C(C=C4)Cl)O
Summary of the method: as §1

[6] = compound: C1=CC=C2C(=C1)C3=NNC4=CC=CC(=C43)C2=O
Summary of the method: as §1

[7] = compound: C1CCN(C1)C(=O)NC2=CC=CC(=C2)NC3=NC=C(C(=N3)NCCC4=CN=CN4)Br
Summary of the method: as §1

[8] = compound: C1CN(CCC1(CC2=CC=C(C=C2)Cl)N)C3=NC=NC4=C3C=CN4
Summary of the method: as §1

IRAK-1-4 Inhibitor I = compound: C1COCCN1CCN2C3=CC=CC=C3N=C2NC(=O)C4=CC(=CC=C4)[N+](=O)[O-] [IRAK-1-4 Inhibitor I]
Summary of the method: as §1

ibrutinib = compound: C=CC(=O)N1CCC[C@@H](n2nc(-c3ccc(Oc4ccccc4)cc3)c3c(N)ncnc32)C1 [ibrutinib]
Summary of the method: as §1

[9] = compound: CC(=O)c1cnc2ccc(-c3cc(Cl)c(O)c(Cl)c3)nc2c1N[C@H]1CC[C@H](CN(C)C)CC1
Summary of the method: as §1

ralimetinib = compound: CC(C)(C)Cn1c(N)nc2ccc(-c3[nH]c(C(C)(C)C)nc3-c3ccc(F)cc3)nc21 [ralimetinib]
Summary of the method: as §1

[10] = compound: CC(C)(O)CC(=O)NCCn1ccc2ncnc(Nc3ccc(Oc4cccc(C(F)(F)F)c4)c(Cl)c3)c21
Summary of the method: as §1

[11] = compound: CC(C)C1=C2N=C(C=C(N2N=C1)NCC3=CC=CC=C3)NCCCCCCN
Summary of the method: as §1

[12] = compound: CC1=C(C(CC(=O)N1)C2=CC=C(C=C2)C(F)(F)F)C(=O)NC3=C(C=C4C(=C3)C=NN4)F
Summary of the method: as §1

[13] = compound: CC1=C(C2=C(C=C1)C(=O)C3=CC=CC=C3N2CCCN)C
Summary of the method: as §1

[14] = compound: CC1=C(C=C(C=C1)NC(=O)C2=CC(=CC=C2)C(C)(C)C#N)NC3=CC4=C(C=C3)N=CN(C4=O)C
Summary of the method: as §1

[15] = compound: CC1=C(C=C(C=C1)NC(=O)C2=CC(=CC=C2)N(C)C)NC(=O)C3=CC=C(C=C3)O
Summary of the method: as §1

[16] = compound: CC1=CC=C(C=C1)SC2=C3C=C(SC3=CN=C2)C(=O)N
Summary of the method: as §1

Chain of UniProt Q6PGP7 (Q6PGP7 whole entry, looked up): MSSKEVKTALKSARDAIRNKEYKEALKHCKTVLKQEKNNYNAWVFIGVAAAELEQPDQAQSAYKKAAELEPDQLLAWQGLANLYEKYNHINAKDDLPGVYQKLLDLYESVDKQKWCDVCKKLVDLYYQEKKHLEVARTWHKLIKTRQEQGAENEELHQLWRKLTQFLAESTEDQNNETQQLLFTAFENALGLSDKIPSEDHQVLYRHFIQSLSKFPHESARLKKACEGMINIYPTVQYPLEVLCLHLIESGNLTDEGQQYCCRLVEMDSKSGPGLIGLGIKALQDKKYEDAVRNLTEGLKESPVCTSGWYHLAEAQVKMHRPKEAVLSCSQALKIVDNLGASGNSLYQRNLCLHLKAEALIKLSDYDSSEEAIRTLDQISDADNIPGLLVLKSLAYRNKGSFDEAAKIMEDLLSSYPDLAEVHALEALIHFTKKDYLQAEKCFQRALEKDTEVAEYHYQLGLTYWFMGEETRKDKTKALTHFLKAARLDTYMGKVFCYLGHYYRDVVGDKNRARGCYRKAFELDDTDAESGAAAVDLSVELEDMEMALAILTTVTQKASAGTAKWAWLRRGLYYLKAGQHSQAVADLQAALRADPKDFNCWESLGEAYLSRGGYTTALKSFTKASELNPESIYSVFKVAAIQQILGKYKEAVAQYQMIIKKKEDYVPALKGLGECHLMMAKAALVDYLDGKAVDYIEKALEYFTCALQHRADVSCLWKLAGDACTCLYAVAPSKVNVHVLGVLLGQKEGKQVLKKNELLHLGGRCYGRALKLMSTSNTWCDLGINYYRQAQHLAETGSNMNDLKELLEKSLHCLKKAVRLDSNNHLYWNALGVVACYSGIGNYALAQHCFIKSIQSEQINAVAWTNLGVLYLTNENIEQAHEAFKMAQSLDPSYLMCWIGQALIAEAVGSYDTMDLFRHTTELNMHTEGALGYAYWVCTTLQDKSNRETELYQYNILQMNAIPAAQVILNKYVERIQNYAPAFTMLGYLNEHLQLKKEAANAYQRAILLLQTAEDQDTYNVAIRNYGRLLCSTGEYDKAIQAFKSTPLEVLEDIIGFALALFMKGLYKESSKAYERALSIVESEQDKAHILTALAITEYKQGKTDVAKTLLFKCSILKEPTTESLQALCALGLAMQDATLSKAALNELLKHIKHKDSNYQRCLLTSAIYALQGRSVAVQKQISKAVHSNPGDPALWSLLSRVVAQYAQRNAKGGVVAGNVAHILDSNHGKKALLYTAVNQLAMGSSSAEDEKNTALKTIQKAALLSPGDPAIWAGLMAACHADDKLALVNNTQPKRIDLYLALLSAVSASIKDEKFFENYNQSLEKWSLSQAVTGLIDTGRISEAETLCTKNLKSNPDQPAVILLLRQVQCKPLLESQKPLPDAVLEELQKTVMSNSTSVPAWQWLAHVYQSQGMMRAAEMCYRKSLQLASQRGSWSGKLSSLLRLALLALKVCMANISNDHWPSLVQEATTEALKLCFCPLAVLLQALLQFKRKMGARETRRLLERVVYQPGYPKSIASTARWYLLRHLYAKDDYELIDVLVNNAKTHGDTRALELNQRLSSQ
Chain of UniProt Q01085 (Q01085 whole entry, looked up): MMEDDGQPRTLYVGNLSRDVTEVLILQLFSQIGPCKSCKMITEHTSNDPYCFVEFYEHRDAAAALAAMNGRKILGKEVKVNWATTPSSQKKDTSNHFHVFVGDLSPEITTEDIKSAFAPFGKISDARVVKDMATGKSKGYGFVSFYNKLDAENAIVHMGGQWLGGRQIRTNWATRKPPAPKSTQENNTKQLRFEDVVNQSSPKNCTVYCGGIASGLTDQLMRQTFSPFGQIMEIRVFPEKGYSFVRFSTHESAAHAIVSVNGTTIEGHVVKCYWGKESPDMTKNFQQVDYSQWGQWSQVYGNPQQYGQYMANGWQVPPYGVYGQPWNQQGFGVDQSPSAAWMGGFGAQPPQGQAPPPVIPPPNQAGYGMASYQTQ
Chain of UniProt Q96CW5 (Q96CW5 whole entry, looked up): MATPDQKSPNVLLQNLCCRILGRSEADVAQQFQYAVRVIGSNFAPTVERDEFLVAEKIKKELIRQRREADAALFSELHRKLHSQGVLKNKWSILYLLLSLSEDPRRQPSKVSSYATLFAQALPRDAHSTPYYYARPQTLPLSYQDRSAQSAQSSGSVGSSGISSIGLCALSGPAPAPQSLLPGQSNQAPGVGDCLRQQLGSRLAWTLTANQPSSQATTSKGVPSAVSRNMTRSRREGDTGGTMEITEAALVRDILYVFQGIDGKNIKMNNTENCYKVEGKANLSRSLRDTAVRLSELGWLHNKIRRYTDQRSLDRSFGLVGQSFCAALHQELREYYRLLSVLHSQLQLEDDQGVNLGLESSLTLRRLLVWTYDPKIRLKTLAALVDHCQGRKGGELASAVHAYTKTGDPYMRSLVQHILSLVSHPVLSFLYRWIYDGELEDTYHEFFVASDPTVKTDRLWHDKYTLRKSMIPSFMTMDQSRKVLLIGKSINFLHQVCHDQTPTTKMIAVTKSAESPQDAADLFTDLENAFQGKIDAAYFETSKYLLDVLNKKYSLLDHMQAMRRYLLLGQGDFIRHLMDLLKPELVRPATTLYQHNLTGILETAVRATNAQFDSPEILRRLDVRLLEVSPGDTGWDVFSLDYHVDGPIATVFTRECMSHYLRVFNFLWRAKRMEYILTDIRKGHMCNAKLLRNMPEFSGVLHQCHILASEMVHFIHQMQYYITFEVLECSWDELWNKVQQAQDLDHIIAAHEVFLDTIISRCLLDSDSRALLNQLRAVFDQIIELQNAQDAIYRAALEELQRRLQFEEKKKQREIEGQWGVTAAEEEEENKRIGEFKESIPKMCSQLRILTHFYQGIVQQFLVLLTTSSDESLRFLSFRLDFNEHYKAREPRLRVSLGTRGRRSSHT
Chain of UniProt Q0IIM8 (Q0IIM8 whole entry, looked up): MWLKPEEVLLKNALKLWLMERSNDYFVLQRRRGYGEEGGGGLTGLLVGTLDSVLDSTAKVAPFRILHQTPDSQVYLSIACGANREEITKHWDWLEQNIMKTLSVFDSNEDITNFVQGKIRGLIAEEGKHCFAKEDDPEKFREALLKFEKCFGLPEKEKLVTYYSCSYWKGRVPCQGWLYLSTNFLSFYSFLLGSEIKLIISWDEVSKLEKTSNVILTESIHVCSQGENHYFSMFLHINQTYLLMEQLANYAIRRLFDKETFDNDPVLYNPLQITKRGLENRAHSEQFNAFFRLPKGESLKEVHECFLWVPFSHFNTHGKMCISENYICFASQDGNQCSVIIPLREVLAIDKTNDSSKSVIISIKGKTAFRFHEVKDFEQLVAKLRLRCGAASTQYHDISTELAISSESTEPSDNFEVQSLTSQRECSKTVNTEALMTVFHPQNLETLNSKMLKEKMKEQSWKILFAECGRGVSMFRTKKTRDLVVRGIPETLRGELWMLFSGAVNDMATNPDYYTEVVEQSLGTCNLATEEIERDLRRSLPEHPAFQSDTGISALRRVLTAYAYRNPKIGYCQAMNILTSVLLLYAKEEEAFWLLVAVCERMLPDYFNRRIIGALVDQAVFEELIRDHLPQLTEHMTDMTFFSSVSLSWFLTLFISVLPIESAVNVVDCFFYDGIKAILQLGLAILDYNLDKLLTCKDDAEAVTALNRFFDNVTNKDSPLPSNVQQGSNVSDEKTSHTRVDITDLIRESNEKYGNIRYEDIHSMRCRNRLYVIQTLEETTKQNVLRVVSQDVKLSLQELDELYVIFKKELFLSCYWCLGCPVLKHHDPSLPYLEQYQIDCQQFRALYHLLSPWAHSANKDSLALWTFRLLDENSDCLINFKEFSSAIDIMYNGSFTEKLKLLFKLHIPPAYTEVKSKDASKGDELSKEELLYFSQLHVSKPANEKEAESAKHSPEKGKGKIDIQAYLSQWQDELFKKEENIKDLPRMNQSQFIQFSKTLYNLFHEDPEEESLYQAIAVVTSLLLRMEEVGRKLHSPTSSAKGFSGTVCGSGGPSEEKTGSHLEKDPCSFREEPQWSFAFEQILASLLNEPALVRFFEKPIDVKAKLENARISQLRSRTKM
Chain of UniProt Q01664 (Q01664 whole entry, looked up): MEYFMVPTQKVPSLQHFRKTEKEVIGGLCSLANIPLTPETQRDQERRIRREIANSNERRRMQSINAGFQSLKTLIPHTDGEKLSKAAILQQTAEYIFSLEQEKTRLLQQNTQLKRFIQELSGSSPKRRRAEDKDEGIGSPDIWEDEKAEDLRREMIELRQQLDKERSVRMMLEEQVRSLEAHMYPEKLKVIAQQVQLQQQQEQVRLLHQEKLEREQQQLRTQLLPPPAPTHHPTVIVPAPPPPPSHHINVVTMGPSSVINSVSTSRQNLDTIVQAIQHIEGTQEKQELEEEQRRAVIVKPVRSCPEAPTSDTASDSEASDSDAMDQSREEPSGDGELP
Chain of UniProt Q5BVD1 (Q5BVD1 whole entry, looked up): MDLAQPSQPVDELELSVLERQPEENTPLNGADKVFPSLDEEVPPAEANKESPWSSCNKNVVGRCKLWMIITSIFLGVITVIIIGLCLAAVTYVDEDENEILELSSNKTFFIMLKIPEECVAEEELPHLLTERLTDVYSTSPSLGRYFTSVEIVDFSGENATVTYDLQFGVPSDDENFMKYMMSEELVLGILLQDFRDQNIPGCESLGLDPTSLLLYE
Chain of UniProt A6NHL2 (A6NHL2 whole entry, looked up): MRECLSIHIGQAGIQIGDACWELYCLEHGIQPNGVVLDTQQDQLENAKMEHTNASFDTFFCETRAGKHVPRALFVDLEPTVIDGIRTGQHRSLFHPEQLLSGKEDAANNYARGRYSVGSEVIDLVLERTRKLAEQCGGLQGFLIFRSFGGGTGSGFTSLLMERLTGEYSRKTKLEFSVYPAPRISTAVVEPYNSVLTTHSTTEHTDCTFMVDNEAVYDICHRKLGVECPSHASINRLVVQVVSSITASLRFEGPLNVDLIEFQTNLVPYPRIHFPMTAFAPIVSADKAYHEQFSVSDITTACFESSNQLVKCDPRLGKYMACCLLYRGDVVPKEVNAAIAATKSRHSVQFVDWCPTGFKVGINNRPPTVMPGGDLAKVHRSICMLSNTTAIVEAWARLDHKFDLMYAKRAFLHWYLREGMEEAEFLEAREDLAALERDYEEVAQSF

Row | Target | log2 fold change (erlotinib) | log2 fold change [1] | log2 fold change [2] | log2 fold change [3] | log2 fold change [4] | log2 fold change [5] | log2 fold change [6] | log2 fold change [7] | log2 fold change [8] | log2 fold change (IRAK-1-4 Inhibitor I) | log2 fold change (ibrutinib) | log2 fold change [9] | log2 fold change (ralimetinib) | log2 fold change [10] | log2 fold change [11] | log2 fold change [12] | log2 fold change [13] | log2 fold change [14] | log2 fold change [15] | log2 fold change [16]
1 | TTMP isoform 3 (UniProt Q5BVD1) | 0.121 | -0.173 | -0.023 | -0.106 | -0.026 | -0.026 | -0.08 | -0.05 | 0.086 | 0.193 | 0.09 | 0 | -0.034 | -0.22 | -0.038 | -0.091 | -0.02 | 0.296 | -0.004 | -0.099
2 | UBAP2 (UniProt Q5T6F2) | -0.02 | -0.02 | 0.032 | 0.01 | 0.022 | -0.159 | 0.016 | -0.009 | 0.001 | 0.016 | 0.014 | 0.009 | -0.044 | -0.067 | 0.008 | 0.03 | 0.006 | -0.474 (active) | -0.026 | -0.019
3 | TJP1 (UniProt G3V1L9) | 0.169 | 0.199 | 0.087 | -0.119 | -0.068 | 0.014 | 0.063 | – | – | 0.047 | 0.024 | – | 0.075 | -0.014 | -0.025 | -0.041 | 0.022 | -0.017 | -0.041 | –
4 | UBXN10 (UniProt Q96LJ8) | 0.064 | 0.026 | 0.057 | -0.089 | -0.072 | 0.027 | 0.018 | -0.012 | 0.041 | 0.03 | 0.016 | 0.044 | 0.002 | -0.012 | 0.014 | – | 0.012 | -0.001 | 0.069 | -0.015
5 | TIAL1 isoform 2 (UniProt Q01085) | 0.015 | -0.001 | 0.023 | -0.015 | -0.019 | -0.035 | 0.059 | 0 | 0.017 | 0.058 | 0.018 | -0.004 | -0.063 | -0.001 | -0.001 | 0.049 | 0.015 | -0.167 | -0.06 | -0.012
6 | TTC27 (UniProt Q6P3X3) | 0.017 | 0.018 | -0.043 | 0.004 | 0.007 | -0.014 | -0.028 | -0.015 | 0.006 | -0.013 | -0.025 | 0.017 | -0.012 | 0.046 | 0.02 | 0 | -0.011 | -0.012 | 0.034 | 0.042
7 | TTLL12 (UniProt V9GY16) | 0.144 | 0.13 | -0.193 | -0.05 | 0.074 | -0.061 | -0.072 | -0.167 | 0.128 | 0.229 | -0.32 | – | -0.339 | -0.165 | -0.333 | – | – | 0.031 | -0.009 | –
8 | TXNIP (UniProt Q9H3M7) | 0.036 | -0.165 | -0.057 | -0.045 | -0.001 | -0.003 | 0.048 | -0.042 | 0.017 | 0.041 | -0.009 | – | 0.007 | -0.02 | -0.053 | 0.011 | -0.036 | 0.037 | 0.016 | –
9 | TK1 (UniProt K7ERV3) | 0.01 | -0.061 | 0.078 | -0.047 | -0.114 | 0.048 | 0.036 | 0.017 | 0.222 | 0.04 | 0.175 | – | -0.018 | -0.061 | -0.114 | -0.013 | -0.023 | 0.032 | -0.028 | –
10 | TUBAL3 (UniProt A6NHL2) | -0.018 | -0.01 | -0.076 | -0.114 | -0.004 | -0.011 | -0.134 | -0.025 | 0.037 | 0.078 | 0.002 | -0.071 | 0.056 | -0.145 | 0.116 | -0.009 | -0.008 | – | -0.119 | 0.025
11 | TUBGCP3 (UniProt Q96CW5) | -0.035 | 0.021 | -0.054 | 0.044 | 0.02 | -0.039 | 0.012 | -0.044 | -0.019 | -0.054 | -0.007 | 0.018 | 0.03 | 0.045 | -0.039 | 0.003 | -0.037 | 0.004 | 0.106 | 0.028
12 | TMEM177 (UniProt Q53S58) | 0.042 | 0.06 | -0.042 | 0.016 | -0.019 | -0.054 | 0.148 | 0.019 | 0.005 | 0 | 0.079 | -0.022 | -0.287 | -0.311 (active) | 0.007 | – | – | -0.03 | 0.032 | -0.005
13 | TUBB4A (UniProt M0QYM7) | -0.017 | -0.063 | 0.071 | -0.015 | -0.322 | 0.044 | -0.097 | -0.038 | -0.027 | 0.025 | 0.092 | 0.049 | 0.103 | -0.117 | 0.005 | -0.102 | – | 0.13 | 0.102 | 0.024
14 | TBC1D8B (UniProt Q0IIM8) | -0.023 | -0.376 | 0.036 | -0.041 | 0 | 0.01 | 0.01 | 0.017 | 0.063 | 0.001 | 0.044 | -0.039 | -0.049 | -0.017 | 0.031 | -0.072 | 0.006 | 0.016 | -0.056 | -0.051
15 | TNIK (UniProt C9J338) | 0.067 | -0.048 | 0.067 | -0.071 | -0.064 | – | -0.112 | -0.101 | 0.064 | – | 0.041 | -0.076 | – | – | 0.025 | – | -0.042 | 0.16 | – | -0.114
16 | TFAP4 (UniProt Q01664) | -0.063 | -0.042 | 0.017 | -0.025 | 0.018 | -0.09 | 0.055 | 0.135 | -0.016 | -0.061 | 0.057 | 0.141 | 0.004 | -0.26 | -0.109 | 0.046 | – | 0.058 | 0.038 | 0.07
17 | TTC37 (UniProt Q6PGP7) | 0.05 | -0.148 | 0.07 | -0.014 | -0.069 | -0.187 | -0.068 | – | – | 0.051 | 0.012 | 0.047 | -0.024 | 0.012 | -0.012 | -0.019 | -0.188 | 0.154 | -0.043 | -0.15

— the supplement of paper PMC10849652
